About 17,000 (5.5%) of roughly 310,000 compounds were called active. Inconclusive results (about 11%) are left out. The entries come from a sample that favours actives as a whole. Values without a mark were called inactive. Calls come from the whole dose curve; as a rule, active = well fitted inhibition curve with a large enough effect; inconclusive = small, poorly fitted or top-dose-only effect, or effect the other way; inactive = no such curve, though single readings can be large or run the other way.
molecular target: Nuclear receptor ROR-gamma (Mus musculus) (UniProt P51450); experiment: qHTS for inhibitors of ROR gamma transcriptional activity; settings: Drosophila S2 Gal4-RORgamma UAS-luciferase reporter, 20 h; series mostly up to 53.6 µM; activity change, negative = inhibition: at the top concentration; note: nearly all actives have a fitted effect of over 60% in size
Source text: NIH Molecular Libraries Probe Production Network [MLPCN] NIH Chemical Genomics Center [NCGC] MLPCN Grant: R03 DA026211-01 Assay Provider: Dan Littman, New York University Assay Overview: The retinoic acid-related orphan receptor (ROR) gamma is a transcription factor that has a central role in the differentiation of Th17 cells, a subset of T helper cells that secrete the inflammatory cytokines IL-17, IL-17F, and IL-22. Th17 cells have been implicated in graft versus host disease, autoimmune disease and asthma. ROR gamma is induced in naive T helper cells in the presence of TGF-beta combined with IL-6, IL-21, or IL-23, and thereafter directs the expression of the Th17 lineage cytokines. To study the mechanism of action of ROR gamma, an insect cell-based assay was screened. This Drosophila Schneider cell line was stably transfected with two vectors: a gene expressing a fusion of the Gal4 DNA binding domain and ROR gamma transactivation domain under the control of the metallothionine promoter and a Photinus luciferase reporter regulated by the Gal4 binding site enhancer, UAS. […] Small molecule inhibitors of ROR gamma activity are detected by a decrease in luciferase reporter activity.
Assay Protocol Summary: For screening, 600 cells in 4 uL/well were dispensed into white solid 1536-well plates (Grenier) using a solenoid-based dispenser. Following transfer of 23 nL compound or DMSO vehicle by a pin tool, the plates were incubated 1 hr at ambient temperature, and 1 uL/well copper sulfate (700 uM final concentration) was added. The plates were centrifuged 15 s at 1000 RPM and incubated 20 hr at ambient temperature. After addition of 1.5 uL Photinus luciferase detection reagent, the plates were incubated 10 min at ambient temperature and then read by an ViewLux (Perkin Elmer) to detect luminescence. Keywords: NIH Roadmap, MLPCN, MLI, MLSMR, qHTS, NCGC, qHTS, nuclear hormone receptor, retinoic acid-related orphan receptor, ROR gamma
% is set by controls: 0 for no effect and ±100 for the full control effect; potency is the fitted concentration of half-maximal effect.

Nuclear receptor ROR-gamma (Mus musculus), sequence (P51450 whole entry, looked up, the tested form may be a part): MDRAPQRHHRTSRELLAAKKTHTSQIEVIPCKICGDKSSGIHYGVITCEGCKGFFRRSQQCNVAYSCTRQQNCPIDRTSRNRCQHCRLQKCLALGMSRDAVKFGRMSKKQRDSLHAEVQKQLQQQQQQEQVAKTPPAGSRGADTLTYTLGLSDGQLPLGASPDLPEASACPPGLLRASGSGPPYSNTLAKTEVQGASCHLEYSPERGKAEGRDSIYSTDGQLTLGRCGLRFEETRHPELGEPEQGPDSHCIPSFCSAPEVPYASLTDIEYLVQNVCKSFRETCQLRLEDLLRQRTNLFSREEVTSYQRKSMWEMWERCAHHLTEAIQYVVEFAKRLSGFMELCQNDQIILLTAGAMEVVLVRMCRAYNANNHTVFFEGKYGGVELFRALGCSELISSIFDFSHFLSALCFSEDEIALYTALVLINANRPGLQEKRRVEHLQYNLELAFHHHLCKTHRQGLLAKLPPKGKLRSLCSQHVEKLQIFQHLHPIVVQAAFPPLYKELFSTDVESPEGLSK

Row | Structure (SMILES) | activity change, negative = inhibition | Potency
1 | Clc1ccccc1 | 2.46% | 
2 | ClCCBr | 14.1% | 
3 | C[C@@]12CC[C@H]3[C@@H](CC[C@]4(O)C[C@H](O)CC[C@@]34C=O)[C@]1(O)CC[C@@H]2C1=CC(=O)OC1 |  | inactive
4 | NC[C@H](O)c1ccc(O)cc1 | 3.67% [at 16.9 µM] | 
5 | Cc1ncc(CC(=O)n2cc(C(=O)c3cc(Cl)ccc3O)cn2)s1 |  | 7.94 µM (active)
6 | CCNC[C@H](O)c1cccc(O)c1 | -12.3% [at 2.98 µM] | 
7 | Cc1cc(C)cc(C(=O)N(CCc2ccccc2)C2=CC3CCC(C2)N3C)c1 (stereo unspecified) |  | 12.6 µM (active)
8 | CCN1C[C@@]2(COC)CC[C@H](OC)[C@]34[C@@H]1[C@]1(OCO[C@@]15C[C@@H](OC)C1C[C@H]3[C@H]5[C@@H]1OC)[C@H](O)[C@@H]24 | 1.1% [at 16.9 µM] | 
9 | C/C(=C\C=C/[C@@H](C)C(=O)O)[C@H]1CN[C@H](C(=O)O)[C@@H]1CC(=O)O | -22.1% | 
10 | c1csc(CN2CCCC3(CCNCC3)C2)n1 | -23.1% | 
11 | CCOc1cccc(=NC2CCCCC2)c2c(C)[nH]c(C)c12 | -1.6% | 
12 | COc1ccc(C2Oc3c(I)c(OC)cc(OC)c3CC2O)cc1OC (stereo unspecified) | 12.7% | 
13 | CN1CCCC(=C(c2cccs2)c2cccs2)C1 | 0.594% | 
14 | CO[C@H]1[C@@H](O)[C@@H](C)O[C@H](O[C@H]2[C@H](Oc3cccc4c(O)c5c(=O)oc6ccc(C)c7c(=O)oc(c34)c5c67)O[C@H](C)[C@H](O)[C@@H]2O)[C@@H]1O |  | 11.2 µM (active)
15 | CCCCC/C=C\C/C=C\C/C=C\C=C\[C@H](CCCC(=O)O)OO | -25.9% | 
16 | CN(C)C[C@H]1CCCC[C@]1(O)c1cccc(O)c1 | -2.52% | 
17 | CCCCCn1c(=O)c(C(=O)NCc2ccccc2)c(O)c2ccccc21 |  | 12.6 µM (active)
18 | CC(=O)[O][Sn]([c]1ccccc1)([c]1ccccc1)[c]1ccccc1 |  | 0.891 µM (active)
19 | c1ccc(CN2CC[C@@]3(CCCNC3)C2)cc1 | -4.86% | 
20 | N#CC(C#N)=Cc1cc(O)c(O)c([N+](=O)[O-])c1 | -101% | 
21 | O=c1[nH]c(=O)n(Cc2ccccc2)c(O)c1/C=N/Nc1c(F)c(F)c(F)c(F)c1F | -1.88% | 

Row | Structure (SMILES) | activity change, negative = inhibition | Potency
22 | CCC(=NCc1ccco1)c1c(O)n(Cc2ccccc2)c(=O)[nH]c1=O | 33.4% | 
23 | COc1ccc(C2N3CC(C)(C)CN23)cc1 (stereo unspecified) | 17.3% | 
24 | CN[C@@H]1C[C@H]2O[C@@](C)([C@@H]1OC)n1c3ccccc3c3c4c(c5c6ccccc6n2c5c31)C(=O)NC4 | -41% [at 10 µM] | 
25 | CC[N+]1(CCOC(=O)C(O)(c2ccccc2)c2ccccc2)CCCCC1 | 39.3% | 
26 | CCCCCCCCCCCCN=C(N)N | 15.1% | 
27 | CC[C@@H]1CN2CC[C@@H]1C[C@H]2[C@H](O)c1ccnc2ccc(OC)cc12 | 2.09% | 
28 | CC(=O)c1c(O)c(C)c(O)c(Cc2c(O)c3c(c(C(=O)/C=C/c4ccccc4)c2O)OC(C)(C)C=C3)c1O | 15.8% | 
29 | CCC(=NCCc1ccccc1)c1c(O)n(C2CCCCC2)c(=O)[nH]c1=O | -28.4% | 
30 | O=C(N/N=C/c1ccc([N+](=O)[O-])o1)c1cc([N+](=O)[O-])cc([N+](=O)[O-])c1O | -2.56% | 
31 | C[C@H]1CC[C@@]2(NC1)O[C@@H]1C[C@H]3[C@@H]4CC=C5C[C@@H](O)CC[C@]5(C)[C@@H]4CC[C@]3(C)[C@@H]1[C@@H]2C | 0.0152% [at 16.9 µM] | 
32 | N#Cc1c(Cl)c(Cl)c(Cl)c(C#N)c1Cl |  | 2.51 µM (active)
33 | CC(=O)Oc1ccccc1C(=O)Nc1ncc([N+](=O)[O-])s1 | -79.1% | 
34 | c1ccc2sc(N3CCNCC3)nc2c1 | -0.416% | 
35 | C=CCN1CCC23c4c5ccc(O)c4O[C@H]2C(=O)CC[C@@]3(O)C1C5 (stereo partly specified) | 14.1% [at 10 µM] | 
36 | Fc1ccc(C(OCCN2CCN(C/C=C\c3ccccc3)CC2)c2ccc(F)cc2)cc1 |  | 14.1 µM (active)
37 | CCC1(c2ccccc2)C(=O)NC(=O)N(C)C1=O (stereo unspecified) | 20.7% | 
38 | O=c1oc2ccccc2c(O)c1C(c1ccccc1O)c1c(O)c2ccccc2oc1=O | -16.8% | 
39 | COC([CH2][Hg])CNC(=O)c1ccccc1OCC(=O)O (stereo unspecified) | -0.223% | 
40 | c1ccc2sc(C3CCCNC3)nc2c1 (stereo unspecified) | 1.38% | 
41 | Cc1cccc([C@H](C)c2cnc[nH]2)c1C | -27.6% | 
42 | c1ccc2sc(SNC3CCCCC3)nc2c1 |  | 8.91 µM (active)

Row | Structure (SMILES) | activity change, negative = inhibition | Potency
43 | CC[C@H]1CN2CCc3cc(OC)c(OC)cc3[C@@H]2C[C@@H]1C[C@H]1NCCc2cc(OC)c(OC)cc21 |  | 1.26 µM (active)
44 | CCCCCn1c(=O)c(C(=O)Nc2c(C)n(C)n(-c3ccccc3)c2=O)c(O)c2ccccc21 | 11.8% | 
45 | O=C1CCc2cccc3c2N1CC3 | -10.2% | 
46 | CN1C2C=C(N(C(=O)c3ccc(Cl)cc3)c3ccccc3)CC1CC2 (stereo unspecified) | -23.9% | 
47 | c1ccc(N2CC[C@@]3(CCCNC3)C2)nc1 | -12.7% | 
48 | ClC(Cl)=C(Cl)C(Cl)=C(Cl)Cl | 11.4% | 
49 | Nc1ccc(-c2ccc(N)c(N)c2)cc1N | 12.8% | 
50 | CC(C)(C)c1ccc(CN2C(=O)CN=C(c3ccccc3)c3ccccc32)cc1 | 24.6% | 
51 | CNC(C)[C@@H](O)c1ccccc1 (stereo partly specified) | -6.04% | 
52 | CCCCn1c(=O)c(C(=O)Nc2ccccc2Cl)c(O)c2ccccc21 | 1.37% [at 1.91 µM] | 
53 | O=c1[nH]c(=S)n(C2CC2)c(O)c1/C=N/N1CCOCC1 | -6.79% | 
54 | C[C@H]1C/C=C/[C@@H]2[C@@H]3O[C@]3(C)[C@@H](C)[C@H]3[C@H](Cc4ccccc4)NC(=O)[C@]32OC(=O)O/C=C/[C@](C)(O)C1=O | -36% | 
55 | C[C@@H]1C[C@H]2CC[C@H](O2)[C@H](C)C(=O)O[C@@H](C)C[C@@H]2CC[C@@H](O2)[C@@H](C)C(=O)O[C@H](C)C[C@H]2CC[C@H](O2)[C@H](C)C(=O)O[C@@H](C)C[C@@H]2CC[C@@H](O2)[C@@H](C)C(=O)O1 |  | 0.891 µM (active)
56 | Cc1cc(C)cc(NC(=S)NC2CC3CCCC(C2)N3Cc2cccs2)c1 (stereo unspecified) |  | 8.91 µM (active)
57 | CCC(C)C(=O)O[C@@H]1C[C@@]2(C)C(c3ccoc3)OC(=O)CC23OC2(C)O[C@@]14[C@@]1(C)C(CC(=O)OC)C5(C)CC1(O)C(O)(C5OC(=O)C1(C)OC1C)C(OC(C)=O)[C@@]34O2 (stereo partly specified) | 40.2% | 
58 | CC1=CC(=O)C2=C(C)C[C@H](O)[C@H]3[C@H](C)C(=O)O[C@@H]3C12 (stereo partly specified) | 2.61% | 
59 | O=c1[nH]c(=O)n(-c2ccccc2)c(O)c1C=NC12CN3CN(CN(C3)C1)C2 | -4.47% | 
60 | O=C(NC(=S)N1C[C@H]2C[C@H](C1)c1cccc(=O)n1C2)c1ccc(F)cc1 |  | 11.2 µM (active)
61 | CC(C)(C)C(O)(CCc1ccc(Cl)cc1)Cn1cncn1 (stereo unspecified) | 3.39% | 

Source: PubChem BioAssay AID2551 (National Center for Advancing Translational Sciences (NCATS), 2010)
